Screens: PubChem BioAssay, National Center for Advancing Translational Sciences (NCATS)
HT1080-NT tox = kills 2HG-producing HT-1080-NT fibrosarcoma cells. HT-1080-NT fibrosarcoma viability, CellTiter-Glo ATP luminescence, 48 h. Potency, µM (doses to about 46.1 µM), for the others: at the top dose activity, negative = less viability, actives largely listed as cytotoxic. 1.6% of 360,000 active. AID 686970;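 further: NT is the 2HG producing partner of a matched IDH1 knockdown line; 0% = DMSO-treated cells and -100% = media-only wells without cells; nearly all actives have a fitted effect of over 55% in size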
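Viability by CellTiter-Glo luminescence after 48 h compound exposure at 37C of HT-1080-NT cells (750/well, RPMI, 5% FBS). % activity scaled between DMSO wells and medium-only wells, then curve-fitted and categorized by curve class.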
KB-V1 MDR tox = kills drug-selected multidrug resistant KB-V1 cells; KB-V1 MDR cells viability, CellTiter-Glo, 72 h; Potency, µM (top dose mostly 46.1 µM), most hits filed as cytotoxic; 3.4% of 400,000 active; AID 1347076; further: nearly all actives have a fitted effect of over 60% in size
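Cytotoxicity toward P-gp-expressing KB-V1 cells was determined as loss of CellTiter-Glo luminescence after 72 h at 37 degrees C. Compounds were tested in quantitative HTS format across a concentration range, with curves fitted to normalized data.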
KB-3-1 tox = kills parental KB-3-1 adenocarcinoma cells. Potency, µM (series often up to 46.1 µM), hits mostly cytotoxic. 1.4% of 400,000 active. KB-3-1 viability, CellTiter-Glo ATP luminescence, 72 h; further: nearly all actives have a fitted effect of over 60% in size
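Viability of parental KB-3-1 cells, measured by CellTiter-Glo luminescence, followed a 72 h incubation at 37 °C with pinned compounds in phenol-red-free DMEM containing 10% FBS.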
TDP1 cell noCPT = qHTS for Inhibitors of human tyrosyl-DNA phosphodiesterase 1 (TDP1): qHTS in cells in absence of CPT; 15% of 420,000 active; Potency, µM (highest dose often 46.2 µM), without a hit: top-dose activity change, negative = growth inhibition, hits mostly inhibitors; DT40 Tdp1-/- hTDP1 cells, no CPT, ATP luminescence, 48 h; further: nearly all actives have a fitted effect of over 55% in size
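DT40 Tdp1-/-;hTDP1 cells, no CPT (DMSO vehicle only), 400 cells/well; compounds pin-transferred; ≥48 hr, 37 °C; CellTiter-Glo 30 min RT dark, luminescence read.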
HT1080 IDH1KD tx = HT-1080 IDH1 knockdown cell toxicity (counter line); HT-1080 IDH1 knockdown viability, ATP luminescence, 48 h; Potency, µM (highest dose often 46.1 µM), inactives show at the top dose activity, negative = toxicity, usual class: cytotoxic; 2% of 360,000 active; AID 686971;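 further: 0% = DMSO wells and -100% = cell-free medium wells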
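Luminescent ATP read-out (CellTiter-Glo, 10 min at room temperature) after 48 h compound exposure at 37 °C gave viability of IDH1-knockdown HT-1080 cells. Activity was normalised to DMSO and cell-free wells, then fitted as concentration-response curves.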
DT40 TDP1 CPT = growth inhibition of DT40 Tdp1-/-;hTDP1 cells with camptothecin (screen for TDP1 inhibitors); Potency, µM (highest dose often 46.2 µM), for the others: top-dose activity change, negative = growth inhibition, actives largely listed as inhibitors; chicken DT40 Tdp1-/-;hTDP1 cells + 20 nM CPT, ATP luminescence, 48 h; 12% of 420,000 active; AID 686979; further: nearly all actives have a fitted effect of over 55% in size
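Chicken DT40 Tdp1-/- cells stably complemented with human TDP1 were seeded at 400 cells/well in medium containing 20 nM camptothecin, exposed to pin-transferred compounds, and grown at 37 °C for at least 48 hr. Viability was read as ATP luminescence.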
* = called active by the depositor; i = inactive; ? = inconclusive; . = no result shown; [ ] = dose if it differs, or a comment. Compounds with a hit are over-represented: about 19% of the library has one in this group of screens. The call rests on the fitted dose curve; in most records, active means well fitted curve in the direction sought with a large enough effect; inconclusive means small, poorly fitted or top-dose-only effect, or another doubt; inactive means no such curve, though single readings can be large; an effect the other way counts as inactive or inconclusive. Unless noted, on the % scale 0 is the no-effect control and ±100 the full control effect; potency means the concentration at half of the fitted maximal effect.

SMILES | HT1080-NT tox | KB-V1 MDR tox | KB-3-1 tox | TDP1 cell noCPT | HT1080 IDH1KD tx | DT40 TDP1 CPT
Cc1cc(C(=O)COc2cccnc2[N+](=O)[O-])c(C)n1-c1ccccc1 | -6% | i | i | 21µM* | ? | ?
Cc1ccccc1CNC(=O)c1csc([C@@H]2C[C@H](O)[C@@H](CO)O2)n1 | 20% | i | i | -10% | 7% | -4%
CCOC(=O)c1cc(-c2ccc(OC)cc2)n(CCC(=O)Nc2cccc(C(C)=O)c2)c1C | . | . | . | 15µM* | . | 16µM*
CCOc1ccccc1C(=O)N1CC(=O)Nc2ccc(C)cc2C1c1ccccc1 (centres undefined) | . | i | i | 23µM* | . | ?
COCCn1c(-c2ccc(Br)cc2)csc1=Nc1cccnc1 | -29% | ? | 15µM* | 18µM* | -28% | 16µM*
COc1ccccc1C(=O)N/C(=C\c1ccc(Br)cc1)C(=O)NCC(=O)O | 1% | i | i | -12% | -3% | 5%
CCC(=O)OCc1cnc(C)c2oc(=O)c(C(=O)Nc3ccccc3C(F)(F)F)cc12 | . | i | i | -7% | . | 1%
O=C(COc1ccccc1Cl)NNC(=O)Cn1[nH]c(=O)c2ccccc2c1=O | 4% | i | i | ? | 4% | 9.2µM*
Cc1cn([C@H]2C[C@H](O)[C@@H](/C=C/C(=O)NCCC(C)C)O2)c(=O)[nH]c1=O | 14% | ? | i | 0% | 18% | -10%
CC(Sc1nnc(-c2ccco2)n1-c1ccccc1)C(=O)NCC1CCCO1 (centres undefined) | 6% | 21µM* | i | 7% | 10% | -16%
CCN(CC)c1ccc(C(=O)NCc2ccc3c(c2)CCN3C(=O)c2cccc(C)c2)cc1 | . | i | i | ? | . | ?
Cc1ccc(S(=O)(=O)N2CCN(Cc3cc(Br)ccc3O)CC2)cc1 | . | i | i | ? | . | 18µM*
Cc1cc(SCC(=O)OC(C)C(=O)N(C)c2ccccc2)nc2ccccc12 (centres undefined) | 3% | i | i | -5% | -8% | 2%
COc1ccc2c(c1)C(=O)Cc1ccccc1O2 | -11% | i | i | 21µM* | 16% | -9%
COc1ccc(N(CC(=O)NCc2ccc(F)cc2)S(=O)(=O)c2c(C)noc2C)cc1 | -3% | i | i | ? | 5% | ?
O=c1c2sc3ccccc3c2n(Cc2cccc(C(F)(F)F)c2)c(=O)n1-c1ccccc1 | . | i | i | 13µM* | . | ?
Cc1cc(C)c(NC(=O)c2ccccc2C(=O)c2ccccc2)c(C)c1 | -5% | i | i | -27% | -10% | 7%
O=C(N/N=C/C1CC=CCC1)c1ccc(O)cc1O (centres undefined) | 10% | i | i | 10% | 1% | 11%
O=C(CSC1CCCCC1)Nc1nccs1 | 3% | i | i | -20% | -2% | -8%
CC1(C(=O)NS(=O)(=O)Cc2cccc(Cl)c2)CCN1C(=O)CCc1cccs1 (centres undefined) | 0% | i | i | 4% | 0% | -2%
CCOC(=O)N1CCN(C(=O)c2nn(C)c3c2CSc2ccccc2-3)CC1 | 24% | i | i | 16µM* | 5% | ?
O=S(=O)(c1ccc(Cl)cc1)n1ccc(-c2cccc(OCc3c(F)cccc3Cl)c2)n1 | 9% | i | i | ? | -1% | -29%
CCCCc1cc(=O)oc2cc(OC(C)C(=O)NCCN3CCOCC3)ccc12 (centres undefined) | 0% | i | i | -8% | 1% | -8%
Brc1ccc(C=Nc2ccc(Nc3ccccc3)cc2)s1 | 6% | i | i | 16µM* | 2% | ?
CC(=O)C1=C(O)C(=O)N(c2ccc(S(N)(=O)=O)cc2)C1c1cccc([N+](=O)[O-])c1 (centres undefined) | 1% | i | i | 6% | -1% | -20%
SMILES | HT1080-NT tox | KB-V1 MDR tox | KB-3-1 tox | TDP1 cell noCPT | HT1080 IDH1KD tx | DT40 TDP1 CPT
CCOc1cc(N2C(=O)CC3CS(=O)(=O)CC32)c(OCC)cc1NC(=O)c1ccccc1 (centres undefined) | 0% | i | i | 21µM* | ? | ?
O=C(Nc1nc(-c2ccc3c(c2)OCCO3)cs1)c1ccc(S(=O)(=O)N2CCCCC2)cc1 | ? | 8.2µM* | ? | ? | -10% | ?
CC(C)(C)S(=O)(=O)c1cnc(-c2ccc(Cl)cc2)nc1N | -2% | i | i | -24% | 1% | 2%
CCc1nc(SCC(=O)N2c3ccccc3CC2C)c2c(C)c(C)sc2n1 (centres undefined) | 6.3µM* | i | i | 10µM* | ? | 9.2µM*
COc1ccc(/C=C/C(=O)NC(C)C)cc1Br | 1% | i | i | -5% | 12% | 17%
COC(=O)c1ccc(C(=O)OC)c(NC(=S)N2CCC(C)CC2)c1 | 8% | 16µM* | i | -9% | 8% | -9%
CCSc1nc2sc3c(c2c(=O)n1-c1ccc(C)cc1)CCCC3 | . | . | . | 8.2µM* | . | ?
COCCCn1c2nc3ccccc3nc2c2c(=O)n(Cc3ccc(Cl)cc3)cnc21 | -7% | i | i | 18µM* | -3% | ?
CCCCCCNS(=O)(=O)c1ccc(Cl)s1 | 12% | i | i | ? | -5% | -15%
